FBW7 activator: human FBW7 E3 ligase activation, primary screen; Q969H0; AlphaScreen FBW7–phospho-cyclin E peptide binding, activator screen; normalized activity (activation), % at 26.1 µM; 650,000 tested, 0.13% active; in the data active means normalized activity above about 1.9%;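 further: purified mutant Fbw7 with reduced substrate affinity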
MITF inh: blocks human microphthalmia-associated transcription factor | inhibition, % at 2.6 µM | AlphaScreen MITF homodimerization, bead proximity signal | 650,000 tested, 0.91% active; in the data active means inhibition above about 50%;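 further: 0% = vehicle wells with protein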
GPR151 activ: activates the human receptor GPR151; activation, % at 11.2 µM; 650,000 tested, 1% active; PathHunter beta-arrestin GPR151 cells, luminescence; Q8TDV0; in the data active means activation above about 4.9%;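 further: 0% = median of compound wells and 100% = cells with positive control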
TEAD-YAP block: TEAD-YAP interaction inhibition | HEK-TIYL cells, TEAD-Gal4/YAP UAS-luciferase luminescence | inhibition, % at 9.12 µM | 640,000 tested, 1.4% active; in the data active means inhibition above about 32%;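 further: 0% = median of test compound wells and 100% = reference inhibitor wells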
GPR151 confirm: confirmation of human GPR151 activators; activation, % at 11.2 µM; AID 1508609; GPR151 PathHunter beta-arrestin cells, luminescence, 90 min; % of EA-reagent control over plate median; shares compounds with GPR151 activ; 6,700 tested, under 10 active;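 active means mean percent activation across replicates above the confirmation screen cutoff of 4.91%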
GPR119 counter: counter-screen for GPR151 activators: effect on human GPR119. GPR119 PathHunter beta-arrestin cells, luminescence, 90 min; 0 = compound-well median, 100 = enzyme-acceptor control. shares compounds with GPR151 activ. 6,700 tested, 0.3% active. activation, % at 11.2 µM;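 active means mean percent activation in the counterscreen above 29.09%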;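 further: counterscreen on off-target GPR119 to flag nonselective hits from the GPR151 activator screen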
Target sequence (Q8TDV5 whole entry, looked up): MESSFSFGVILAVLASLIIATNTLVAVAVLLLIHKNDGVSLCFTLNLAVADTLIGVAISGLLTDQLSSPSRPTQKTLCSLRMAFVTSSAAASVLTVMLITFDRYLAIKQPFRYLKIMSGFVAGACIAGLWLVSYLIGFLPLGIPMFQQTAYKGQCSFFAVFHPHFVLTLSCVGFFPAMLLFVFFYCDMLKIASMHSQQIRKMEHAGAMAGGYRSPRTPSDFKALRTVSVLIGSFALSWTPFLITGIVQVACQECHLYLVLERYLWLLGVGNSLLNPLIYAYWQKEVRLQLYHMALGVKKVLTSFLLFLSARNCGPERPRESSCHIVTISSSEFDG
The depositor's hits bear a star; x = no result shown; ! = not confirmed by another sample. Most compounds without a hit are left out; they make up all but 3.4% or so of the library.

SMILES | FBW7 activator | MITF inh | GPR151 activ | TEAD-YAP block | GPR151 confirm | GPR119 counter
O=C(CSc1nnc(-c2ccco2)o1)c1ccc2c(c1)OCCO2 | 0 | 12 | 12* | 10 | 0 | -5
COc1ccc(NC(=S)NN2CCOCC2)cc1OC | 0 | -12 | 14* | -4 | 1 | 2
O=C(Cn1cnc2ccccc2c1=O)NCCC(=O)N1CCN(Cc2ccc3c(c2)OCO3)CC1 | 0 | -31 | 5.4* | 6 | 0 | 16
C=CCC(CC=C)(C(=O)O)c1ccccc1 | 0 | 5 | 5.8* | 1 | -1 | -7
O=C(NCCn1ccc2ccccc21)c1ccc(-n2cc(NC(=O)c3ccoc3)cn2)cc1 | 0 | 8 | 0 | -8 | x | x
O=C(CCC(=O)OCC(=O)c1ccc(Cl)c(Cl)c1)Nc1ccccc1 | 0 | -1 | 5.5* | -1 | 1 | 1
COC(=O)C1=C(C)NC(S)=C(C#N)C1c1cccs1 (configuration not stated) | 0 | 20 | -1 | 6 | x | x
COc1ccc(C2CC(c3ccc(Cl)cc3)Nc3ncnn32)c(OC)c1OC (configuration not stated) | 0 | 7 | 2 | 5 | x | x
CN1C(=O)NC(c2cccc(C(F)(F)F)c2)C2=C1CC(C)(C)CC2=O (configuration not stated) | 0 | 16 | 0 | 3 | x | x
Cn1c(=O)c2ncn(CC(=O)Nc3ccc(C(=O)O)cc3)c2n(C)c1=O | 0 | 1 | 5.2* | -4 | 0 | 4
O=C(NCCC1=CCCCC1)C1CC(=O)N(C2CCCC2)C1 (configuration not stated) | 0 | -1 | 5.5* | 0 | 0 | 7
COc1cccc(/C=N\NC(=O)c2cnccn2)c1O | -1 | 38 | 5.3* | -14 | 0 | 1
COc1ccc(CCNc2ncnc3nc(-c4cccc(N)c4)[nH]c23)cc1 | 0 | 7 | 5.2* | 6 | 1 | 3
c1cncc(-c2cnc3ccc(NC4CCOCC4)nn23)c1 | 0 | 11 | -1 | -1 | x | x
COc1ccc(Cn2c(O)c(C=Nc3ccc(OC)cc3OC)c3ccccc3c2=O)cc1 | 0 | -8 | 7.0* | 4 | 2 | -5
Cc1ccc(NC(=O)Nc2nnc(N3CCCCC3)s2)c(C)c1 | 0 | 4 | 7.4* | 1 | 0 | -3
O=C(CCSCCC(=O)Nc1nccs1)Nc1nccs1 | 0 | 3 | 0 | 3 | x | x
CCN(CC)CC(=O)Nc1nc2ccc(OC)cc2s1 | 0 | 13 | 1 | -15 | x | x
CCN(CC)C(=O)c1cn(CCC#N)nc1-c1ccc(OC)c([N+](=O)[O-])c1 | 0 | 7 | 21* | -3 | 1 | 5
Cn1ccnc1SCc1cc(=O)c(OC(=O)c2c(F)cccc2Cl)co1 | 0 | -2 | 2 | 1 | x | x
COc1cccc(/C=N/NC(=O)c2[nH]nc(-c3ccccc3)c2C)c1O | 0 | 25 | 7.6* | 10 | 0 | -13
CCN(CC)C(=O)C1CCCN(c2nc(Nc3ccc(NC(C)=O)cc3)c3ncn(Cc4ccc(C(F)(F)F)cc4)c3n2)C1 (configuration not stated) | 0 | 0 | 0 | 3 | x | x
O=C(c1ccc(F)cc1)N1CCN(Cc2ccccn2)CC1 | 0 | 30 | 0 | -4 | x | x
CCC(Sc1nc2nc(C)c(Cc3ccc(F)cc3Cl)c(C)n2n1)C(=O)Nc1ccccc1OC (configuration not stated) | 0 | -9 | 5.4* | -11 | 0 | 6
CC(NS(=O)(=O)c1ccc(OCC(=O)Nc2ccccc2)c(Cl)c1)c1ccccc1 (configuration not stated) | 0 | -20 | 6.1* | -3 | 1 | 4
SMILES | FBW7 activator | MITF inh | GPR151 activ | TEAD-YAP block | GPR151 confirm | GPR119 counter
CN(C)CCNc1nc2c(c(=O)[nH]c(=O)n2C)n1Cc1ccc([N+](=O)[O-])cc1 | 0 | 9 | 5.1* | 5 | 1 | 6
COC(=O)C1=C(O)/C(=C/c2cc(C)n(-c3cc(C)ccc3C)c2C)N=C1C | 0 | -9 | 5.2* | 9 | -1 | -8
O=C(N/N=C/c1ccc(O)cc1)c1cccc(O)c1 | 0 | -2 | -6 | 23 | x | x
Cc1ccc(Nc2ncnc(N)c2[N+](=O)[O-])cc1Cl | 0 | -4 | 9.1* | 7 | 0 | 1
COc1ccc(Cl)cc1N1CC(C(=O)Nc2ccc(C(=O)OC(C)C)cc2)CC1=O (configuration not stated) | 0 | 2 | -1 | -3 | x | x
C=CCNC(=O)CN(c1ccccc1F)S(=O)(=O)c1ccc(C)cc1 | 0 | -5 | 6.6* | -4 | 0 | 1
COc1ccc(C)cc1-n1nnnc1SCc1cn2c(C)cc(C)nc2n1 | 0 | 14 | 0 | 8 | x | x
Cc1ccc(N2C(=O)CC(Sc3nc(-c4ccccc4)ccc3C#N)C2=O)cc1 (configuration not stated) | 0 | 10 | 1 | -19 | x | x
CCOC(=O)N1CCc2c(sc(NC(=O)CC)c2-c2nc3ccccc3s2)C1 | 0 | 19 | -1 | 10 | x | x
CC(=O)Nc1cc(-c2ccnc(N)n2)ccc1NC(=O)COc1cccc(C)c1 | 0 | 1 | 0 | 18 | x | x
O=C1CCC(CCNCCOc2ccc(F)cc2)N1Cc1cccc(-n2cccn2)c1 (configuration not stated) | 0 | 0 | 2 | 3 | x | x
CCOc1ccc(-n2cc(-c3ccccc3)c3c(N4CCN(c5ccc(OC)cc5)CC4)ncnc32)cc1 | 0 | -14 | 0 | 0 | x | x
O=C(NCCN1CCOCC1)c1ccc2c(c1)ncn2-c1ccc(F)cc1F | 0 | 17 | 5.4* | -1 | -1 | -11
Clc1ccc(-c2cn3nc4c(nc3n2)CCCC4)cc1 | 0 | -2 | -2 | -20 | x | x
CC1=C(C(=O)CN2CCN(c3ccccc3)CC2)N2C=CC=CC2N1 (configuration not stated) | 0 | 5 | 9.2* | 7 | 1 | 7
Cc1cc(/C=C2/C(=O)NC(=O)N(Cc3ccco3)C2=O)c(C)n1-c1ccc(F)cc1 | 0 | 21 | 0 | 4 | x | x
COc1cc(CO)cc(Cl)c1OCc1ccccc1C#N | 0 | 3 | 6.7* | 1 | 0 | -7
O=C(CNS(=O)(=O)c1ccccc1)OCc1ccc([N+](=O)[O-])cc1 | 0 | 0 | 0 | 8 | x | x
COc1cccc(NC(=O)c2ccc(NCc3ccc(C)cc3)c([N+](=O)[O-])c2)c1 | 0 | 0 | 0 | 1 | x | x
CCCN(CC(=O)Nc1ccccc1C)C(=O)CCl | 0 | 3 | 8.4* | 72* | 0 | -1
Cc1ccc(Cc2cnc(NC(=O)COc3ccccc3C)s2)cc1 | 0 | 10 | 0 | 17 | x | x

Screening results as filed in PubChem.
